Results as given in the supplement of paper PMC7366291.
Counter-ions that a name gives are not always drawn. ± gives the standard deviation or the standard deviation of the averaged measurements.

Tests used:
Settings in all cases: 25 µM; exposure: 24-48 hpf
[1] = tested on: Danio rerio Tg(wt1b:EGFP) embryo, pronephros; test: glomerular separation, fold change vs DMSO control; higher = glomeruli further apart (abnormal)
Procedure, shortened: (§1)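 Using a Fiji macro, distances and angles were calculated from 16 reference points set by hand on maximum projections of pronephroi imaged dorsally (470 nm, 10 z-slices) in agarose-filled 96-well plates. The dechorionated Tg(wt1b:EGFP) zebrafish embryos had received 25 μM compound in 0.5% DMSO in HEPES-buffered E3 with 0.003% PTU from 24 to 48 hpf at 28.5°C. Values more than 2 SD from a feature's mean were excluded. Each feature appears as a fold change over the mean of DMSO-treated embryos from the same day.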

[2] = tested on: Danio rerio Tg(wt1b:EGFP) embryo, pronephros; test: glomerular width (mean of left and right), fold change vs DMSO control; higher = wider glomerulus
Procedure, shortened: as §1

[3] = tested on: Danio rerio Tg(wt1b:EGFP) embryo, pronephros; test: fraction of imaged embryos annotated as normal kidney; higher = less nephrotoxic; extreme values may be limits of the assay
Procedure, shortened: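 Embryos of the Tg(wt1b:EGFP) zebrafish line were dechorionated and held in 12-well plates with 25 μM compound in 0.5% DMSO and 5 mM HEPES-buffered E3 containing 0.003% PTU, from 24 to 48 hpf at 28.5°C. Larvae were then anaesthetised with tricaine, set dorsal side up in agarose-filled 96-well plates, and their pronephroi imaged by widefield fluorescence at 470 nm over 10 z-slices. Each value is the fraction of embryos per treatment placed in the normal-kidney category after manual annotation of maximum projections.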

[4] = tested on: Danio rerio Tg(wt1b:EGFP) embryo, pronephros; test: pronephric angle neck segment to proximal convoluted tubule (mean of left and right), fold change vs DMSO control; higher = larger pronephric angle
Procedure, shortened: as §1

| SMILES | glomerular separation [1] | glomerular width [2] | fraction of imaged embryos annotated as normal kidney [3] | pronephric angle neck segment [4] |
| --- | --- | --- | --- | --- |
| O=C(COc1ccc(Cl)cc1)N1CCN(Cc2ccc3c(c2)OCO3)CC1 [Fipexide hydrochloride] | 1.26 ± 0.55 | 0.86 ± 0.031 | 0.75 | 1.24 ± 0.11 |
| CC1Cc2ccccc2N1NC(=O)c1ccc(Cl)c(S(N)(=O)=O)c1 (stereo not drawn) [Indapamide] | 1.2 ± 0.88 | 0.904 ± 0.058 | 0.909 | 0.988 ± 0.041 |
| Cc1ccc(C(=O)c2ccc(CC(=O)O)n2C)cc1 [Tolmetin sodium salt dihydrate] | 1.55 ± 0.69 | 1.006 ± 0.0038 | 0.333 | 1 ± 0.075 |
| NNC(=O)c1ccncc1 [Isoniazid] | 0.891 ± 0.099 | 1.09 ± 0.032 | 1 | 0.978 ± 0.02 |
| N=C(N)N/N=C/c1c(Cl)cccc1Cl [Guanabenz acetate] | 1.12 ± 0.47 | 1.072 ± 0.01 | 1 | 0.9461 ± 0.00069 |
| CCc1nc(N)nc(N)c1-c1ccc(Cl)cc1 [Pyrimethamine] | 0.78 ± 0.26 | 1.15 ± 0.041 | 0.75 | 0.974 ± 0.018 |
| CC[N+](C)(C)Cc1ccccc1Br [Bretylium tosylate] | 0.631 ± 0.23 | 0.9664 ± 0.0094 | 1 | 0.982 ± 0.028 |
| C[C@]12C=CC(=O)C=C1CC[C@H]1[C@@H]3C[C@@H](O)[C@](O)(C(=O)CO)[C@@]3(C)C[C@H](O)[C@@]12F [Triamcinolone] | 1.19 ± 0.58 | 1.23 ± 0.034 | 0.75 | 1.119 ± 0.0058 |
| CC(=O)Oc1cc(C(C)C)c(OCCN(C)C)cc1C [Moxisylyte hydrochoride] | 0.853 ± 0.24 | 1.03 ± 0.0053 | 0.917 | 0.977 ± 0.068 |
| CCC[C@@H]1C[C@@H](C(=O)N[C@@H]([C@H]2O[C@H](SC)[C@H](O)[C@@H](O)[C@H]2O)[C@H](C)Cl)N(C)C1 [Clindamycin hydrochloride] | 0.862 ± 0.2 | 0.964 ± 0.053 | 0.917 | 0.995 ± 0.013 |
| CCCC(=O)Nc1ncnc2c1ncn2[C@@H]1O[C@@H]2COP(=O)(O)O[C@H]2[C@H]1OC(=O)CCC [Bucladesine sodium salt] | 0.912 ± 0.4 | 0.933 ± 0.04 | 0.917 | 0.9351 ± 0.0021 |
| C[N+]1(C)CCC(OC(=O)C(O)(c2ccccc2)C2CCCC2)C1 (stereo not drawn) [Glycopyrrolate] | 1.14 ± 0.48 | 1.02 ± 0.055 | 0.583 | 1.06 ± 0.028 |
| Nc1nc(/C(=C/CC(=O)O)C(=O)N[C@@H]2C(=O)N3C(C(=O)O)=CCS[C@H]23)cs1 [Ceftibuten] | 0.515 ± 0.17 | 1.016 ± 0.0039 | 1 | 0.963 ± 0.019 |
| CCCC(CCC)C(=O)O [Valproic acid] | 1.62 ± 0.94 | 0.725 ± 0.057 | 0.0833 | 1.11 ± 0.14 |
| Nc1ncnc2c1ncn2[C@@H]1O[C@H](CO)[C@@H](O)[C@@H]1O [Vidarabine] | 1.29 ± 0.56 | 1.06 ± 0.023 | 0.583 | 1.03 ± 0.074 |
| CCCCC(CC)CN1CN(CC(CC)CCCC)CC(C)(N)C1 (stereo not drawn) [Hexetidine] | 1.05 ± 0.29 | 0.9542 ± 0.0081 | 0.75 | 0.9331 ± 0.005 |
| CCC1=C(C)CN(C(=O)NCCc2ccc(S(=O)(=O)NC(=O)N[C@H]3CC[C@H](C)CC3)cc2)C1=O [Glimepiride] | 0.872 ± 0.29 | 1.02 ± 0.06 | 0.917 | 1 ± 0.03 |
| c1ccc([C@H]2CN3CCSC3=N2)cc1 [Levamisole hydrochloride] | 0.699 ± 0.16 | 1.08 ± 0.018 | 0.917 | 0.979 ± 0.016 |
| C[C@H](CCC(=O)O)[C@H]1CC[C@H]2[C@@H]3[C@H](O)C[C@@H]4C[C@H](O)CC[C@]4(C)[C@H]3CC[C@]12C [Chenodiol] | 2.11 ± 0.81 | 0.744 ± 0.025 | 0.333 | 1.04 ± 0.13 |
| OC(CCCN1CCCCC1)(c1ccccc1)c1ccccc1 [Diphenidol hydrochloride] | 0.854 ± 0.23 | 1.1 ± 0.11 | 0.833 | 1.06 ± 0.02 |
| Cc1cn([C@H]2C=C[C@@H](CO)O2)c(=O)[nH]c1=O [Stavudine] | 0.929 ± 0.3 | 0.874 ± 0.0014 | 1 | 0.9729 ± 0.00098 |
| CC(=O)O[C@H]1C[C@@]2(C)[C@@H](C[C@@H](O)[C@H]3[C@@]4(C)CC[C@@H](O)[C@@H](C)[C@@H]4CC[C@@]32C)/C1=C(\CCC=C(C)C)C(=O)O [Fusidic acid sodium salt] | 0.853 ± 0.16 | 1.06 ± 0.025 | 1 | 1.02 ± 0.014 |
| CCN(CC)CCNc1ccc(CO)c2sc3ccccc3c(=O)c12 [Hycanthone] | 1.12 ± 0.27 | 0.968 ± 0.052 | 0.833 | 0.977 ± 0.059 |
| CCN1CC(CCN2CCOCC2)C(c2ccccc2)(c2ccccc2)C1=O (stereo not drawn) [Doxapram hydrochloride] | 0.953 ± 0.32 | 0.981 ± 0.0026 | 0.833 | 0.9542 ± 0.0079 |
| O=C(c1ccc(F)cc1)C1CCN(CCn2c(=O)[nH]c3ccccc3c2=O)CC1 [Ketanserin tartrate hydrate] | 0.846 ± 0.25 | 0.939 ± 0.021 | 0.833 | 1.03 ± 0.046 |
| Nc1nc(Cl)nc2c1ncn2[C@H]1C[C@H](O)[C@@H](CO)O1 [Cladribine] | 0.896 ± 0.38 | 0.945 ± 0.021 | 0.909 | 1.005 ± 0.0066 |
| Cc1c(Cl)cccc1Nc1ncccc1C(=O)O [Clonixin Lysinate] | 4.04 ± 1.5 | 0.545 ± 0.048 | 0 | 1.81 ± 0.068 |
